Hit rate of the full screen: of about 69,000 compounds, about 8,600 (12%) showed an effect of 50% or more. This is one part of a sample in which strong results are shown more often than they occur.
Tested on: Plasmodium berghei
Test: Screen against P. berghei liver stage (PbLuc), transformed with Luciferase, at 10uM
Assay type: functional, HepG2
Conditions: tested at 10 uM

Row | SMILES | INHIBITION [%]
1 | COCCNC(=O)[C@H]1C[C@H]2OCC[C@H]2N(Cc2ccoc2)C1 | 31.1
2 | Cc1nn(C)c(C)c1CC(=O)N1CCCC(n2ccnc2C)C1 (stereo not given) | 23.7
3 | O=C(c1ccncc1)N1CCOC2(COCCN(c3cncnc3)C2)C1 (stereo not given) | 37.8
4 | CCc1ncncc1C(=O)NCCNc1ncnc2sccc12 | 41.3
5 | Cc1nc(-c2ccccc2)ccc1C(=O)N1CCn2c(C)nnc2C1 | -0.758
6 | Cc1cccc(NCc2nc(C)ccc2O)c1 | 24.8
7 | O=C(c1cccnc1)N(Cc1ccncc1)C1CC1 | 14.8
8 | Cc1nc(CN2C[C@@H]3CN(c4ncc(F)cn4)C[C@@H]3C2=O)cs1 | 5.63
9 | Cn1nnc2c1CCN(C(=O)C1CC1)C2COCCN1CCCC1 (stereo not given) | -6.23
10 | Cc1cccc2[nH]cc(CC(=O)N3CCC(Nc4cccnn4)CC3)c12 | 24
11 | CCC(O)Cn1cc(C2=CCN(Cc3ccc(OC)cc3)CC2)cn1 (stereo not given) | -8.97
12 | COc1ccc(C(C)NC(=O)c2nn(C)c(C)c2Br)cc1 (stereo not given) | 30.2
13 | Cc1nccc(CNC(=O)NCCC(=O)N2CCCc3ccccc32)n1 | -15
14 | O=C(C1CCCC1)N1CCCC(c2cccc(-n3ccnc3)n2)C1 (stereo not given) | 63.4
15 | CCC[C@H]1CN(C(=O)CCn2ccccc2=O)C[C@@H]1NS(C)(=O)=O | -7.98
16 | CCc1nsc(N2CCCN(C(=O)c3ccc(OC)cc3)CC2)n1 | 33.5
17 | c1ccc(NCc2cn3c(n2)CN(Cc2cccs2)CC3)nc1 | 26.5
18 | CCc1c(C)n(CC(C)=O)c2nc3ccccc3n2c1=O | 4.66
19 | Cc1ccc(CN2CCC3(CC(C(=O)NC4CCC4)=NO3)C2)o1 (stereo not given) | 56.7
20 | Cc1cc(NC(=O)NCc2ccc(S(=O)(=O)N3CCCC3)s2)no1 | 68
21 | Cc1cccc(NC2CCN(C(=O)Nc3cc(F)cc(F)c3)CC2)n1 | 90
22 | CCC1=NC(SCC(=O)c2ccc(Cl)cc2)c2cc(CC)sc2N1 (stereo not given) | 30
23 | O=C(Nc1ccc(-c2csnn2)cc1)N1CC[C@H](O)C1 | -73.4
24 | COc1ccsc1C(=O)N1CCCN(Cc2cscn2)CC1 | -51.5
25 | COc1cc(C2SCC(=O)Nc3n[nH]cc32)cc(OC)c1O (stereo not given) | 60.7
26 | O=C(c1cnccn1)N1CCOC2(CCN(Cc3ccsc3)CC2)C1 | 13.7
27 | CCC(NC(=O)C1CCN(S(=O)(=O)N(C)C)CC1)c1ccc(C)c(C)c1 (stereo not given) | 21.8
28 | Cc1ccc(CNC(=O)CNCC2CCN(CCO)CC2)s1 | 10.6

Row | SMILES | INHIBITION [%]
29 | O=C(O)[C@]12CCCN(Cc3ccccc3)C[C@H]1CN(c1ncccn1)C2 | 2.01
30 | CCn1cc(NC(=O)NCc2ccc3c(c2)OCCO3)cn1 | 33
31 | Cc1ccc(-c2nnc(C(C)NCCn3cc(C)cn3)o2)cc1 (stereo not given) | -3.87
32 | Cc1ccc(-c2cc(N)c(=O)n(CC(=O)NCC3CCCCC3)n2)s1 | 39.2
33 | Cc1cc(CCC(=O)O)nc(C2CCCN2c2ccnc(C)n2)n1 (stereo not given) | 50.8
34 | COCC(C)NC(=O)c1cc(C)n(-c2cccc(OC)c2)c1C (stereo not given) | 35.9
35 | CCC1CN(CC(=O)Nc2cc(C)nn2C)CCO1 (stereo not given) | 23.4
36 | CC(C)OCCCN(Cc1ccncc1)Cc1cc(F)cc(F)c1 | -26.2
37 | CCOCCN1CCN(CC(O)c2ccc(C(F)(F)F)cc2)CC1 (stereo not given) | 24
38 | O=C(Cn1nc(Br)nc1Br)N1CCOCC1 | 15.5
39 | CNC(=O)[C@@H]1C[C@@H](NC(=O)Cc2cccs2)CN1C1CCOCC1 | 23.5
40 | O=S(=O)(c1ccc(Cl)s1)N1CCN(Cc2nc(-c3ccco3)cs2)CC1 | 86.6
41 | Cc1cc(SCC(N)=O)nc(-c2cccc(F)c2)n1 | 3.58
42 | COCCCNC(=O)CN(C)C(=O)CN(C)c1ccc(C#N)cn1 | -12.1
43 | N#Cc1ccc(CNC(=O)NCCC(=O)NC2CCCC2)c(F)c1 | 17.1
44 | O=C1CCCN1c1cccc(CNCc2nc(C3CC3)no2)c1 | 29.6
45 | NC(=O)c1csc(N2C[C@@H](CN3CCCCC3)[C@@H](CO)C2)n1 | 14.45
46 | COC(C)(CNS(=O)(=O)c1cccnc1)c1ccccc1F (stereo not given) | 12.1
47 | Cc1cccc(Oc2nccnc2C2CCN(C(=O)C(C)(C)N)CC2)c1 | 47.1
48 | COc1ccc2c(c1)C(C(=O)N(C)CCc1cnn(C)c1)CC(=O)N2 (stereo not given) | 82.3
49 | CCNc1cc2c(nn1)CCN(C(=O)c1cccc3c1OCCO3)C2 | 3.81
50 | Cc1ccc2nc(C)cc(C(=O)N3C[C@H]4CCC[C@@]4(CO)C3)c2c1 | 75.7
51 | Cc1cc(C(=O)N2CCC(n3cc(CO)nn3)CC2)ccc1F | 39.3
52 | CC(NCCCn1cccn1)c1ccc(N2CCCS2(=O)=O)cc1 (stereo not given) | 5.58
53 | COCC(O)CN(C)C(=O)NCc1ccc(S(C)(=O)=O)cc1 (stereo not given) | 29.4
54 | COc1ccc(C(=O)C2CCCN(c3nccc(N)n3)C2)c(C)c1 (stereo not given) | 51.2
55 | CCC1CN(C)c2ccccc2CN1C(=O)Nc1ccccc1OC (stereo not given) | 63.5
